Data reported in PubChem BioAssay AID1671194 (National Center for Advancing Translational Sciences (NCATS), 2021).
Screen size: about 140,000 compounds; about 240 (0.17%) were called active. Inconclusive results (about 9%) are left out. For the sample, actives were picked, then their nearest neighbours and some compounds at random. Values without a mark were called inactive. Calls come from the whole dose curve; as a rule, active = well fitted inhibition curve with a large enough effect; inconclusive = small, poorly fitted or top-dose-only effect; inactive = no such curve, though single readings can be large or run the other way.

assay: Primary qHTS assay for inhibitors of alpha-synuclein gene (SNCA) expression; conditions: HEK-293 SNCA-luciferase knock-in, luminescence, 24 h; series mostly up to 57.2 µM; activity change, negative = inhibition: at the top concentration; note: nearly all actives have a fitted effect of over 45% in size
From the text: Assay Submitter (PI): Daniel R. Scoles Ph.D.
Department of Neurology, University of Utah, Salt Lake City, Utah
Accumulation of alpha-synuclein is a main underlying pathological feature of Parkinson's disease (PD) and alpha-synucleinopathies, for which lowering expression of the alpha-synuclein gene (SNCA) is a potential therapeutic avenue. Using a cell-based luciferase reporter of SNCA expression we performed a quantitative high throughput screen (qHTS) of 155,885 compounds in dose response. The screening assay was generated using genome editing to insert the luciferase gene downstream and in frame of the SNCA gene in HEK-293 cells (1). A viability counterscreen using GF-AFC was used to eliminate cytotoxic and false positive compounds. After in silico analysis (clustering, removal of frequent hitter nuisance chemotypes), inhibitor compounds from the primary screen were selected for follow up and re-tested at 11-doses in the SNCA-luc cells (luciferase and GF-AFC confirmation), and in CMV-luc expressing cell line to flag general transcriptional repressors.
Described herein are the results of the primary screen for SNCA inhibitors; decrease in luciferase signal (inhibition of the SNCA gene expression) is the desired output for this assay.
1. Dansithong, W., Paul, S., Scoles, D. R., Pulst, S. M., and Huynh, D. P. (2015) Generation of SNCA Cell Models Using Zinc Finger Nuclease (ZFN) Technology for Efficient High-Throughput Drug Screening. PLoS ONE 10, e0136930.
SEQUENCE No. (e.g., 1, 2, 3, etc.); […] (e.g., Cells, Incubation, Reagent, etc.); VALUE; DESCRIPTION
1; Cells; 4 uL; Dispense 1500 HEK-293-SNCA-luc cells/well into Greiner 1536-well white / solid bottom tissue culture treated plate. The plate was covered with metal lids with gas-exchange holes.
2; Incubate; 24 hours; Incubate at 37C, 5% CO2, 95% RH.
3; Compounds; 23 nL; Compounds and controls were transferred via a Kalypsys Pin Tool (Wako USA) equipped with a 1536-slotted pin array. The plate was covered with metal lids with gas-exchange holes.
4; Incubate; 24 hours; Incubate at 37C, 5% CO2, 95% RH.
5; Dispense; 1 uL; Dispense Gly-Phe-7-amino-4-trifluoromethylcoumarin (GF-AFC, prepared at 125 uM in PBS) was added. The plate was covered with metal lids with gas-exchange holes.
6; Incubate; 30 min; Incubate at 37C, 5% CO2.
7; Detector; Fluorescence; Measure fluorescence with ViewLux microplate reader (PerkinElmer) equipped with 405/10 excitation and 540/25 emission filters.
8; Dispense; 3 uL; Dispense ONE-Glo ([…]) lucifase detection reagent was added to each well. Plates were covered with metal lids with gas-exchange holes.
9; Incubate; 15 min; Incubate at room temperature.
10; Detector; Luminescence; Measure luminescence with ViewLux microplate reader (PerkinElmer) equipped with clear filters.
NOTES (numbers refer to sequence above)
1; HEK-293-SNCA-luc were cultured and suspended in phenol-red free DMEM (4.5 g/L glucose, 25 mM HEPES, cat #21063 (Thermo)).
3; Compounds were added to the assay plate in an 11-point intra plate dose response, 1:3 titration in DMSO with a final concentration range of […]. Vehicle-only plates, with DMSO being pin-transferred to every well, were inserted at the beginning of screening runs to confirm expected assay performance. Activity was normalized to wells containing medium only (-100% activity, full inhibition) and SNCA-luc cells treated with DMSO vehicle control (0% activity), contained on the same plate as test samples.
10; Signals were analyzed, and dose-response curves were fit using the Hill equation. Compounds in curve classes -1.1, -1.2, -2.1, -2.2 in the SNCA-luc assay were considered active. Compounds were eliminated from further consideration if also active (curve class -1.1, -1.2, -1.3, -1.4, -2.1, -2.2, -2.3, -2.4) in the GF-AFC cytotoxicity assay.
Potency is the fitted concentration of half-maximal effect.

| SMILES | activity change, negative = inhibition | Potency |
| --- | --- | --- |
| CC1(C)[C@H](Cc2cc(CC3CCCCC3)on2)C[C@@H]1NC1CCOCC1 | -20.1% [at 87.6 µM] | – |
| Cc1ccc(-c2ccccc2CN2CCN(C(=O)NC(C)C)CC2)cc1Cl | 25.7% | – |
| C=CCn1nc(C(=O)N2CCOCC2)c2c1CCC(NCC1(c3ccccc3)CCCCC1)C2 (centres undefined) | 5.82% | – |
| Cc1noc([C@@H]2CN(CCCc3ccccc3)C[C@H]2CO)n1 | 17% | – |
| CCOc1ccc(N(Cc2ccccc2)C(=O)c2nc(S(C)(=O)=O)ncc2Cl)cc1 | – | 6.31 µM (active) |
| CC(=O)N1CCN(C(=O)c2ccc3nc(-c4ccncc4)oc3c2)CC1 | 25.2% | – |
| CCCNC(=O)C(NC(=O)c1ccccc1C)C1CCN(C(=O)c2ccc(OC)cc2)CC1 (centres undefined) | 17.1% | – |
| COc1ccccc1Nc1ccnc(N2CCC(C(=O)N3CCC(c4ccccc4)CC3)CC2)n1 | 20.6% | – |
| O=C1NCc2ccccc2CC12CCCN2Cc1ccccc1OC(F)(F)F (centres undefined) | -23% | – |
| CC1=C[C@@H](CN2CCCC2)[C@H](C(C)C)C[C@H]1Cc1nnc(-c2ccc([N+](=O)[O-])cc2)o1 | -27.7% [at 87.6 µM] | – |
| COc1cccc(CNC(=O)N2CCCC3(C2)Nc2cccnc2NC3=NC2CCCC2)c1 (centres undefined) | -21.6% | – |
| O=C(NCc1ccc(F)cc1)c1nc(-c2ccccc2)c2ccccn12 | -74.1% | – |
| Cc1ccccc1CN1Cc2nc(NCc3ccncc3)ccc2OCC1=O | -14% [at 87.6 µM] | – |
| CC(=O)N1CCC(N[C@H]2C[C@@H](Cc3cc(CN(C)c4ccccc4)on3)C2(C)C)CC1 | 4.87% [at 87.6 µM] | – |
| Cc1ccc(CNC(=O)CSc2c3c(nc4cc(Cl)ccc24)CCCC3)cc1 | 13.9% | – |
| CCc1cccc2c(C(CC(=O)NC(C)CC)c3cccc(OC)c3)c[nH]c12 (centres undefined) | -2.41% | – |
| Cc1cccc(Cc2c(C)nc3nc(SCc4ccccc4Cl)nn3c2C)c1 | 12.7% | – |
| c1cc(-c2nc3ccncc3[nH]2)ccn1 | -8.24% [at 87.6 µM] | – |
| N#Cc1ccc(CN2CCN(c3nccc(Cl)n3)C(=O)C2)cc1 | -0.594% [at 87.6 µM] | – |
| Cc1ccc(CNC(=O)c2ccc3c(c2)CN(Cc2cccnc2Cl)CCO3)cc1 | 9.94% | – |
| COCCNC(=O)[C@@H]1C[C@H](Oc2cccnc2)CN1C(=O)C1CC=CC1 | 9.07% | – |
| COCC(=O)N1CC(C(=O)NCCc2ccccn2)C2(CCOCC2)C1 (centres undefined) | -5.39% | – |
| O=C(C1CCC1)N1CCC(O)(c2csc(CN3CCc4ccccc4C3)n2)CC1 | -14.5% [at 87.6 µM] | – |
| Cc1cccc(-n2ccnc2SCC(=O)Nc2cccc3ccccc23)c1C | – | 20 µM (active) |
| CCOc1ccccc1C(=O)N1CCC(Cc2nc(-c3ccccc3)no2)CC1 | -35.6% | – |

| SMILES | activity change, negative = inhibition | Potency |
| --- | --- | --- |
| Cc1nc(N2CCC(NCCNc3ccncc3C)CC2)c2ccsc2n1 | -2.65% | – |
| CC(C)(C)C(=O)N1CCc2nc(-c3ccc(Cl)cc3)nc(-c3ccccc3)c2C1 | 8.29% | – |
| CC(=O)c1cnc2ccc(-c3cc(Cl)c(O)c(Cl)c3)nc2c1NC1CCC(CN(C)C)CC1 (centres undefined) | – | 0.027 µM (active) |
| Cc1ccc(C(=O)N2CCC(N3CC4CC(C3)[C@H]3CCCC(=O)N3C4)CC2)s1 (some centres undefined) | -10.4% | – |
| Cc1nonc1CC(=O)NC1CC(=O)N(Cc2cccc3ccccc23)C1 (centres undefined) | -1.27% | – |
| Cc1cc(C)cc(-n2ccnc2SCC(=O)Nc2nc3ccccc3s2)c1 | 8.94% | – |
| COc1cccc(-c2ccnc3nc(Cc4cc(F)cc(F)c4)nn23)c1 | 9.66% | – |
| O=[S+]([O-])(c1ccccc1)N1CC2(CCCCN2Cc2cccnc2)Cc2ccccc21 (centres undefined) | -16% | – |
| NCc1ccccc1-c1cccc(O)c1 | -17.9% [at 87.6 µM] | – |
| COc1ccccc1-c1[nH]nc2ncc(-c3cccc(CO)c3)nc12 | 40% [at 87.6 µM] | – |
| O=C1NCCc2[nH]c(-c3ccncc3)cc21 | – | 3.41 µM (active) |
| COC(=O)c1cccc(NC(=O)N2CCc3c(nc4cc(-c5ccccc5)[nH]n4c3=O)C2)c1 | 37.1% | – |
| CC(C)CNC(=O)C1CCCN(c2nccc(Nc3ccccc3F)n2)C1 (centres undefined) | -8.89% | – |
| CC1=C[C@@H](CNC(=O)Nc2ccccc2)[C@H](C(C)C)C[C@H]1CC(=O)NCCN(C)C | 10.4% [at 87.6 µM] | – |
| COc1ccc2[nH]cc(CCNc3cc(-c4ccccc4CN(C)C)ncn3)c2c1 | -19.4% | – |
| COc1ccc(OC)c(CN2CCC3(CC2)COCCN3C(=O)OCc2ccccc2)c1 | -4.88% | – |
| Cn1cccc1C(=O)N1C[C@@H](COc2ccccc2)[C@H](C(N)=O)C1 | -3.67% | – |
| CN1C(=O)[C@@H]2C[C@@H](O)CN2C2(CN(Cc3ccoc3)C2)C1=O | 20.6% [at 87.6 µM] | – |
| CC(C)=CCC1(CO)CCCN(Cc2ccccc2OCCO)C1 (centres undefined) | -6.74% | – |
| CCN1C(=O)C2CC3(CCN(C(=O)c4nccn4C)CC3)CN2C1=O (centres undefined) | -0.179% | – |
| COc1ccc(-c2cn3cc(C(=O)NCc4ccc(F)cc4)nc3s2)cc1 | -7.67% | – |
| O=C(O)CCC(=O)N1Cc2ccccc2CC2(CCN(Cc3ccc(O)cc3)C2)C1 (centres undefined) | 37.4% | – |
| COc1cccc([S+](=O)([O-])N2CCC3(CC(c4cccnc4)=NO3)C2)c1 (centres undefined) | 8.12% | – |
| Cc1ccc(CN2CCC(Oc3cnc4c(ccn4CCN[S+](C)(=O)[O-])c3)CC2)c(F)c1 | -5.54% | – |
